Measured values from the supplement of paper PMC12636033.
± gives the standard deviation of the averaged measurements. In all, about 33,000 sequences were measured (“E-score (rank enrichment, -0.5 to 0.5)”: median about -0.0075, highest 2% from about 0.23 on). This is one part of a sample in which the highest values are shown more often than they occur.

These sequences were tested on WT Max(13-93) synthetic (M65Nle) (assay: PBM 8-mer E-score (E-score (rank enrichment, -0.5 to 0.5)); higher = stronger preferential binding).
Procedure: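 Protein binding microarray (universal PBM chip covering all 10-mers in fixed probe flanks) with chemically synthesized human Max(13-93) bHLH-LZ analogs (not full-length Max) bearing noncanonical residues (hArg, Tha, Aib, Nle at 65) and aromatic Cys staples. Read-out per 8-mer (and its reverse complement): E-score (rank-based enrichment, -0.5 to 0.5) and Z-score of median probe intensity.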

Row | Sequence | PBM 8-mer E-score
1 | TGGACGAA | 0.138 ± 0.011
2 | AATCGCCG | -0.197 ± 0.032
3 | ATTAACGG | 0.153 ± 0.089
4 | AGGGCCGA | 0.0332 ± 0.068
5 | ATAAATTA | 0.324 ± 0.038
6 | CCGCCGCG | -0.0114 ± 0.016
7 | AGTCACAC | 0.0956 ± 0.0018
8 | AAGATACA | 0.258 ± 0.015
9 | AATATATA | 0.175 ± 0.01
10 | ATGTTATG | 0.251 ± 0.084
11 | GACCCGAA | -0.196 ± 0.14
12 | TACACAAA | 0.0928 ± 0.018
13 | GAGCATAC | 0.00326 ± 0.079
14 | GATACAAA | 0.0639 ± 0.0017
15 | AATGGTTA | 0.147 ± 0.038
16 | CGATCCAG | -0.318 ± 0.024
17 | ATAACATG | 0.231 ± 0.01
18 | ATCAACAT | 0.24 ± 0.013
19 | AAGCATGC | 0.312 ± 0.066
20 | ATCATGTC | 0.186 ± 0.057
21 | ATTTCGTC | 0.242 ± 0.011
22 | GTGAGTCA | -0.117 ± 0.064
23 | CAGAGGTA | 0.0024 ± 0.058
24 | ATTACTAC | 0.264 ± 0.03
25 | AGTCACAT | 0.251 ± 0.0014

Row | Sequence | PBM 8-mer E-score
26 | AGGCGTCC | -0.0473 ± 0.0037
27 | ACATATGC | 0.0404 ± 0.029
28 | CCTGTTGC | 0.0294 ± 0.077
29 | TCACATGA | 0.229 ± 0.011
30 | AATGCCTG | -0.0228 ± 0.16
31 | GATAAACA | 0.138 ± 0.13
32 | ATTTAAAG | 0.0962 ± 0.044
33 | CCGTAGCC | -0.216 ± 0.071
34 | AGAGACCG | -0.14 ± 0.044
35 | CCGACGGA | -0.238 ± 0.0081
36 | ATCATAAA | 0.142 ± 0.15
37 | GCGCTCTA | -0.19 ± 0.062
38 | ATGTAACA | 0.239 ± 0.027
39 | ATTAACTC | 0.16 ± 0.064
40 | ACACGTGG | 0.4934 ± 0.00068
41 | GTCTCACA | 0.0533 ± 0.04
42 | ACAGCGTC | 0.0682 ± 0.028
43 | AGTGTCAA | 0.122 ± 0.14
44 | GCGTGTCC | 0.127 ± 0.037
45 | ATTAGACG | 0.136 ± 0.028
46 | GCATGTGA | 0.314 ± 0.013
47 | CACATTTA | 0.143 ± 0.021
48 | ATTCCGGC | -0.2339 ± 0.0017
49 | TCGGGCCA | -0.185 ± 0.0072
50 | GCAAAGGA | 0.00898 ± 0.011

Row | Sequence | PBM 8-mer E-score
51 | AATGATAT | 0.257 ± 0.086
52 | GCTTCCCA | -0.0247 ± 0.11
53 | ACCCTGTC | -0.0879 ± 0.17
54 | CATGTATA | 0.24379 ± 0.00015
55 | AGTCAGTA | 0.0494 ± 0.052
56 | GGCTAGAC | -0.217 ± 0.07
57 | ACTACCAT | 0.0905 ± 0.098
58 | GCATGTAA | 0.239 ± 0.0044
59 | AATACATG | 0.243 ± 0.072
60 | GACTAAAA | -0.0397 ± 0.075
61 | AGCTTCTC | 0.118 ± 0.0033
62 | GCACGTTA | 0.194 ± 0.078
63 | AATACAAT | 0.0116 ± 0.074
64 | ATCCACAG | 0.0193 ± 0.067
65 | CAATCACG | 0.274 ± 0.05
66 | CACACGCA | 0.174 ± 0.028
67 | CACGACCC | -0.0381 ± 0.027
68 | ACATATGG | 0.155 ± 0.071
69 | GTGTCCGA | -0.00187 ± 0.12
70 | ATTGCTTA | 0.0363 ± 0.041
71 | GAACAAGA | 0.137 ± 0.095
72 | GCCCGAGC | 0.035 ± 0.06
73 | TCGTGCAA | 0.131 ± 0.057
74 | CGTTATCA | 0.044 ± 0.015
75 | ACAAGCCA | -0.0302 ± 0.081

Row | Sequence | PBM 8-mer E-score
76 | GAATTCTA | -0.07 ± 0.14
77 | AAGAACGA | 0.129 ± 0.018
78 | AATGCAGG | 0.087 ± 0.07
79 | CGCTTCCC | -0.0261 ± 0.049
80 | AGAAAGTA | 0.204 ± 0.0097
81 | CAGCCGGG | -0.216 ± 0.054
82 | CACATAAC | 0.108 ± 0.067
83 | ACGTGAGG | 0.1604 ± 0.0013
84 | TATGACGA | 0.0259 ± 0.072
85 | CCAAAAAA | 0.171 ± 0.017
86 | AAAGTATA | 0.282 ± 0.045
87 | GGCATGTA | 0.135 ± 0.023
88 | AAATGATA | 0.197 ± 0.029
89 | GGTCCCAC | -0.0853 ± 0.11
90 | GCGGGCCA | -0.176 ± 0.11
91 | ACACGTGT | 0.487 ± 0.002
92 | ACAGCATG | 0.305 ± 0.01
93 | ATGGCTAG | 0.0642 ± 0.13
94 | AATGTATG | 0.255 ± 0.086
95 | AATGTGAC | -0.0272 ± 0.014
96 | ACGCGTAA | 0.105 ± 0.048
97 | GAACAACA | 0.0194 ± 0.12
98 | AGCCGTCA | -0.0749 ± 0.036
99 | AGTAACCA | 0.0556 ± 0.031
100 | ACCAAAGA | 0.003 ± 0.046

Row | Sequence | PBM 8-mer E-score
101 | AATATAAA | 0.26 ± 0.1
102 | ATCCTTTC | 0.0595 ± 0.17
103 | GAGTCCCA | -0.0366 ± 0.0061
104 | ATTTCTAA | -0.0149 ± 0.032
105 | AGTATCTA | 0.253 ± 0.022
106 | AGGTGCAT | 0.139 ± 0.0098
107 | CGCATGTA | 0.0311 ± 0.051
108 | CCGTGTTA | 0.145 ± 0.056
109 | CTCGGCTC | -0.235 ± 0.028
110 | CATGCAAG | 0.0946 ± 0.011
111 | AATGAATT | 0.128 ± 0.086
112 | ATATCATA | 0.184 ± 0.031
113 | ACGTGACC | 0.298 ± 0.018
114 | AAGGCAAG | 0.149 ± 0.045
115 | ATAATTAA | 0.22 ± 0.13
116 | CTTAATGC | 0.162 ± 0.095
117 | CCGTGACA | 0.00228 ± 0.054
118 | CAATATAG | 0.117 ± 0.021
119 | CATGATAA | 0.296 ± 0.039
120 | ACCACGGA | -0.207 ± 0.0078
121 | AAGTGGCT | 0.0496 ± 0.069
122 | CTATTCAC | -0.0152 ± 0.017
123 | CAGGACGG | -0.162 ± 0.092
124 | ATGTTTAA | 0.22 ± 0.078
125 | GCTGCGAC | -0.219 ± 0.069

Row | Sequence | PBM 8-mer E-score
126 | ATAGACGG | 0.103 ± 0.018
127 | AGTGCAGA | 0.0828 ± 0.16
128 | AAAGGTGT | 0.103 ± 0.015
129 | ACCATGCT | 0.277 ± 0.028
130 | CGAGCTGC | -0.214 ± 0.048
131 | CCATACAG | -0.026 ± 0.18
132 | GCGTGGGA | 0.238 ± 0.035
133 | CTAATGGA | -0.125 ± 0.0031
134 | AATAATTC | 0.0855 ± 0.084
135 | CATTCCGG | -0.206 ± 0.049
136 | CTTTCTAC | 0.317 ± 0.053
137 | ATCGCGCA | -0.034 ± 0.026
138 | AAATCCAT | 0.2404 ± 0.0018
139 | ACCACATA | 0.00899 ± 0.073
140 | CGCGGCAA | -0.139 ± 0.079
141 | CACACAAA | 0.103 ± 0.13
142 | AGGACAAT | 0.183 ± 0.045
143 | CATGTGAA | 0.249 ± 0.059
144 | ACCATGGT | -0.00014 ± 0.21
145 | TATGCTGA | -0.0828 ± 0.1
146 | AATTATAC | 0.1451 ± 0.00023
147 | ATTTTATG | 0.19 ± 0.12
148 | CTAATTAG | 0.0687 ± 0.053
149 | CGAATAAA | 0.0742 ± 0.027
150 | AAATCCAC | 0.116 ± 0.058

Row | Sequence | PBM 8-mer E-score
151 | AGGTGTCC | -0.128 ± 0.054
152 | GCGACGAC | -0.0631 ± 0.081
153 | ATAACGTG | 0.261 ± 0.046
154 | CCATTTTA | 0.0902 ± 0.15
155 | CTGATCAG | -0.107 ± 0.14
156 | TGCCGCAA | 0.106 ± 0.083
157 | AATGACTG | 0.102 ± 0.018
158 | TACATCTA | 0.0666 ± 0.053
159 | AAGGCGAT | 0.0502 ± 0.11
160 | ACATGTCT | 0.222 ± 0.1
161 | AGGTGGCG | 0.13 ± 0.021
162 | GATATAAA | 0.0778 ± 0.026
163 | GCGTGACC | 0.075 ± 0.14
164 | GTGGGATA | 0.163 ± 0.018
165 | ATGTGCGG | 0.0139 ± 0.1
166 | CACATGTA | 0.379 ± 0.0071
167 | ACACATGG | 0.357 ± 0.034
168 | ATTGGACC | -0.0681 ± 0.039
169 | CAAACCTA | 0.0613 ± 0.11
170 | ATCATAAG | 0.172 ± 0.039
171 | CCACATGC | 0.327 ± 0.06
172 | CCACGTAG | -0.0793 ± 0.044
